A selection: hits, their analogues and other compounds. The true share with any hit is near 19%.
TDP1 cell CPT: qHTS for Inhibitors of human tyrosyl-DNA phosphodiesterase 1 (TDP1): qHTS in cells in presence of CPT; chicken DT40 Tdp1-/-;hTDP1 cells + 20 nM CPT, ATP luminescence, 48 h; Potency, µM (series often up to 46.2 µM), usual class: inhibitors; 12% of 420,000 active; AID 686979, 2013; note: nearly all actives have a fitted effect of over 55% in size
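Cell growth measured by CellTiter-Glo luminescence after a minimum 48 h, 37 C compound exposure with 20 nM CPT in Tdp1-knockout DT40 cells stably expressing hTDP1, seeded 400/well; qHTS titration format.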
HT1080 IDH1KD tx: qHTS for induction of synthetic lethality in tumor cells producing 2HG: qHTS for the HT-1080-IDH1KD cell line. 2% of 360,000 active. Potency, µM (doses to about 46.1 µM), most hits filed as cytotoxic. HT-1080 IDH1 knockdown viability, ATP luminescence, 48 h. AID 686971, 2013
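Luminescent ATP read-out (CellTiter-Glo, 10 min at room temperature) after 48 h compound exposure at 37 °C gave viability of IDH1-knockdown HT-1080 cells. Activity was normalised to DMSO and cell-free wells, then fitted as concentration-response curves.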
HT1080NT lethal: qHTS for induction of synthetic lethality in tumor cells producing 2HG: qHTS for the HT-1080-NT fibrosarcoma cell line; HT-1080-NT fibrosarcoma viability, CellTiter-Glo ATP luminescence, 48 h; Potency, µM (series often up to 46.1 µM), usual class: cytotoxic; 1.6% of 360,000 active;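 note: NT is the 2HG producing partner of a matched IDH1 knockdown line; nearly all actives have a fitted effect of over 55% in size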
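HT-1080-NT fibrosarcoma cells (2HG-overproducing), 750 cells/well in RPMI with 5% FBS, dosed after 2 h and incubated 48 h at 37C. CellTiter-Glo luminescence normalized to DMSO and no-cell wells; concentration-response curves fitted and classed.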
IL1B secr inh: qHTS for Inhibitors of Inflammasome Signaling: IL-1-beta AlphaLISA Primary Screen. THP-1 LPS/ATP IL-1B secretion, AlphaLISA, 16 h; hits give low values. activity change, % at 57.5 µM. 4.7% of 360,000 active. AID 743279, 2014; in the data active = activity change below about -50%; inconclusive = mostly about -30% to -49%
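Secreted IL-1B measured by AlphaLISA bead assay after 16 h compound exposure of THP-1 cells; compounds (final up to 57.5 uM) added 1 h before LPS (250 ng/mL) and ATP (1.25 mM) stimulation; lower signal means less secretion.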
TDP1 cell noCPT: qHTS for Inhibitors of human tyrosyl-DNA phosphodiesterase 1 (TDP1): qHTS in cells in absence of CPT; 15% of 420,000 active; Potency, µM (titrated, usually from 46.2 µM), most hits filed as inhibitors; DT40 Tdp1-/- hTDP1 cells, no CPT, ATP luminescence, 48 h; note: nearly all actives have a fitted effect of over 55% in size
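Chicken DT40 Tdp1-/- cells complemented with human TDP1, screened without camptothecin (DMSO vehicle only), 400 cells/well. Compounds pin-transferred, cells incubated at 37 °C for at least 48 hr. Growth read as ATP-dependent luminescence (CellTiter-Glo, 30 min at RT).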
Numbers stand for hits; – = inactive; ? = inconclusive; · = not tested or not shown; [ ] = remark or other dose. Unless noted, calls come from the whole dose curve; as a rule, active = well fitted curve in the direction sought with a large enough effect; inconclusive = small, poorly fitted or top-dose-only effect, or another doubt; inactive = no such curve, though single readings can be large; an effect the other way counts as inactive or inconclusive.

SMILES	TDP1 cell CPT	HT1080 IDH1KD tx	HT1080NT lethal	IL1B secr inh	TDP1 cell noCPT
CCSc1nnc([C@H](Cc2ccccc2)NC(=O)OC(C)(C)C)o1	–	–	–	–	–
C[C@H](CO)N1C[C@H](C)[C@H](CN(C)C(=O)C2CC2)OCc2cnnn2CCCC1=O	–	–	–	–	–
COc1cc(C(=O)NC(C)CCc2ccccc2)cc(OC)c1OC (stereo not given)	–	–	–	–	–
Cc1ccc(-n2c(C)cc(C(=O)CSc3n[nH]c(N)n3)c2C)cc1	?	?	–	–	13µM
C=CCn1c(=O)c(C(=O)NC2CC2)c(O)c2cc(OC)c(OC)cc21	?	–	–	–	?
CC1CCC(C(C)C)C(OC(=O)COC(=O)c2ccc(N)cc2)C1 (stereo not given)	?	–	–	–	?
O=C(CN1C(=O)NC2(CCCCCC2)C1=O)c1ccc(Cl)s1	–	–	–	–	?
CCCc1[nH]nc2c1C(/C(C)=C/c1ccccc1)C(C#N)=C(N)O2 (stereo not given)	?	–[9.24 µM]	?	-94	–
CCc1ccc(Sc2cc(C(=O)NCc3ccccc3OC)c3ccccc3n2)cc1	21µM	·	·	·	18µM
CCC(CCC(=O)NNC(=O)Cc1ccc([N+](=O)[O-])cc1)C(=O)O (stereo not given)	–	–	–	–	–
Cc1cc(O)ccc1Nc1nc(-c2cccs2)cs1	–	?	–	-84	–
CC(C)=C1C2C=CC1C1C(=O)N(c3ccc4c(c3)OCO4)C(=O)C21 (stereo not given)	?	–	–	–	21µM
Cc1cccc(OCCNc2cc(N3CCN(C)CC3)ccc2[N+](=O)[O-])c1	?	–	–	?	23µM
CC(C)N1CCc2c(sc(NC(=O)c3ccc(S(=O)(=O)N4CCc5ccccc54)cc3)c2C(N)=O)C1	23µM	21µM	?	–	?
Cc1ccc(CN2CCCn3nc(C(=O)NCc4ccc(N(C)C)cc4)cc3C2=O)cc1	?	·	·	·	13µM
Cc1ccc(NC(=O)CSc2nnc(Cc3csc(C)n3)o2)cc1	–	–	–	–	?
CN1CC(=O)Nc2cc(C(=O)O)ccc21	–	·	·	·	–
COc1ccc(C2=CC(c3ccccc3F)n3ncc(C(=O)Nc4ccc(C)cc4)c3N2)cc1 (stereo not given)	5.17µM	·	·	·	20.6µM
CCN(CC)CCCN(Cc1cc2cc(OC)c(OC)cc2[nH]c1=O)C(=O)Nc1ccccc1	?	–	–	?	–
S=C(NCc1ccncc1)Nc1ccccc1	–	–	–	–	?
COc1ccc(N2CCN(C(=O)CCCN3C(=O)c4cccc5cccc(c45)C3=O)CC2)cc1	?	–	–	–	16.4µM
CC(C(=O)Nc1nc(-c2ccc(F)c(F)c2)cs1)N1C(=O)C2CC=CCC2C1=O (stereo not given)	?	–	–	–	23µM
CC(C)c1ccc(C(CC(=O)O)N2Cc3ccccc3C2=O)cc1 (stereo not given)	–	–	–	–	–
CN(C(=O)/C=C/c1ccc([N+](=O)[O-])s1)c1ccccc1	10.3µM	?	–	-51.6	5.17µM
CCOc1ccccc1NC(=O)c1ccc2ccccc2c1	–	–	–	–	?
SMILES	TDP1 cell CPT	HT1080 IDH1KD tx	HT1080NT lethal	IL1B secr inh	TDP1 cell noCPT
Cc1ccccc1N=CC1=C(O)c2ccccc2C1=O	?	?	?	–	16µM
COCCCNC(=O)C1CCN(C(=O)Nc2ccc(Cl)cc2)CC1	–	–	–	–	–
Cc1cccc(N2C(=O)CC(Sc3nccc(C)n3)C2=O)c1 (stereo not given)	?	–	–	–	–
O=C(NS(=O)(=O)Nc1ccc(Br)cn1)c1c[nH]c2ccccc12	–	–	–	–	–
COc1ccc(C(=O)Nc2ccc3[nH]c(-c4cccc(OC)c4)cc(=O)c3c2)cc1	1µM	?	?	–	0.65µM
Cc1cc(OCC(=O)Nc2ccccn2)c2c(C)cc(=O)oc2c1	–	–	–	-54	?

Compound activity (PubChem)
